Reference: PubChem BioAssay AID488896 (Broad Institute, 2010)
About 3,100 (0.97%) of roughly 320,000 compounds were called active. The list comes from a sample in which actives are over-represented; it also holds similar structures and randomly drawn compounds. Values without a mark were called inactive.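 The calls were made as follows: active = mean replicate inhibition of at least 70% and a set share of replicates each scoring 70 or more; inconclusive = meets just one of the two criteria; inactive = fails both criteria.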

These compounds were tested against Scavenger receptor class B member 1 (Mus musculus) (UniProt Q61009) (assay: mouse SR-BI DiI-HDL uptake blockers – ldlA[mSR-BI] cells, fluorescence, single point, primary screen (AID 488896;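 also: 0% = median of neutral control wells and 100% = median of positive control wells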)). Conditions: ldlA[mSR-BI] CHO cells, 3 h, at 12.5 µM, stronger effect = higher value.
Scavenger receptor class B member 1 (Mus musculus), sequence (Q61009 whole entry, looked up): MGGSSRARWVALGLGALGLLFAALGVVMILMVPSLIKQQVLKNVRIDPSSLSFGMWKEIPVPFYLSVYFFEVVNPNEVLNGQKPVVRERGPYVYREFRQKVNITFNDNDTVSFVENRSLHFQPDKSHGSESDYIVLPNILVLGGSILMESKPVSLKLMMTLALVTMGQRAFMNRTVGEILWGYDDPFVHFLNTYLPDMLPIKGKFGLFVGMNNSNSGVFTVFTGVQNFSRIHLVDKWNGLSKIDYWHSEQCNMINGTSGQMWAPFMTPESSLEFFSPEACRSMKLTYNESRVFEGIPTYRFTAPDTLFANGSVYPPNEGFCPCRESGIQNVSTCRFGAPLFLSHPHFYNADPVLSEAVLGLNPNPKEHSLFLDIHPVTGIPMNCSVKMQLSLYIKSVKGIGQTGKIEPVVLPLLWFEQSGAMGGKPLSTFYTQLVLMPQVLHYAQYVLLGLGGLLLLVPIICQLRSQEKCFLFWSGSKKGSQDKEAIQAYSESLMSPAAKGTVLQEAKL
Work on `Cc1ccc(S(=O)(=O)N2CCN(C(=O)c3cc(S(=O)(=O)N4CCOCC4)ccc3F)CC2)cc1` yielded an inhibition of -4.26%.
Compound `COc1ccc(CNC(=O)CN2C(=O)c3ccccc3S2(=O)=O)cc1` has an inhibition of -16.4%.
For `Cc1cc(NC(=O)c2cc3ccccc3o2)no1`, the inhibition was -18.7%.
Compound `Cc1cccc(NC(=O)c2cc([N+](=O)[O-])ccc2N2CCN(C)CC2)c1` has an inhibition of 13.3%.
`CC1(C)Cc2cccc(OCC(=O)N3CCN(c4ccc([N+](=O)[O-])cc4)CC3)c2O1` was tested, and the inhibition was 71.3% (active).
`Cc1ccc(C)c(N2CCN(C(=O)Cn3ncn4cccc4c3=O)CC2)c1` was tested, and the inhibition was 10.1%.
For `C=CCCC(=O)Nc1nc(C)c(-c2csc(Nc3ccc(Cl)cc3)n2)s1`, the inhibition was 104% (active).
For `O=C(CC1Sc2ccccc2NC1=O)NNc1ccc(Cl)c(Cl)c1` (stereo not given), the inhibition was 45.6%.
In the case of `O=C(NNc1c2ccccc2nc2ccccc12)c1cc2ccccc2cc1O`, the inhibition is reported as 117% (active).
`CC/C(=C\c1ccc(Cl)cc1)c1ccncc1` was tested, and the inhibition was 29.1%.
Work on `Cc1ccccc1OCC(=O)Nc1ccc(S(=O)(=O)N2CCOCC2)cc1` yielded an inhibition of -12.4%.
With `CC(C)Sc1nc(N)nc2c1ncn2C1OC(CO)C(O)C1O` (stereo not given) the inhibition was -12.5%.
Work on `O=C(OCCOc1ccccc1Cl)c1cc(S(=O)(=O)N2CCCCC2)ccc1N1CCOCC1` yielded an inhibition of -9.43%.
`O=C(Nc1cccc(Br)c1)C1CC(=O)N(C2CCCC2)C1` (stereo not given) showed an inhibition of -9.43%.
With `COc1ccc(CNC2CCCCC2)cc1` the inhibition was -32.1%.
In the case of `COc1ccc(Br)cc1C(=O)Nc1cccc(C)c1C`, the inhibition is reported as 76.2% (active).
Work on `c1ccc(CNc2ncnc3[nH]ncc23)cc1` yielded an inhibition of -13.5%.
`CCC(C(=O)OCC(=O)Nc1c(Cl)cc(Cl)cc1Cl)c1ccccc1` (stereo not given) was tested, and the inhibition was -13.8%.
For `CC(=NNC(=S)N1CCCCCC1)c1ccccn1`, the inhibition was 22.4%.
`O=C(CNC(=O)c1cc(S(=O)(=O)N2CCOCC2)ccc1N1CCCC1)Nc1ccc(F)c(F)c1` was tested, and the inhibition was 12.1%.
Compound `O=C(N/N=C/c1ccccn1)c1ccc(S(=O)(=O)N2CCCCCC2)cc1` has an inhibition of 10.6%.
For `CC(=O)N1CCN(C(=O)Nc2cccc(C(F)(F)F)c2)CC1`, the inhibition was -9.59%.
`O=C1/C(=C\c2ccc(O)cc2)CCC1CNc1ccc(Cl)cc1` (stereo not given) gave an inhibition of 18.3%.
`COc1ccc(NS(=O)(=O)c2ccc(N3CCOCC3)c(NC(=O)/C=C/C(=O)O)c2)cc1` was tested, and the inhibition was -22.2%.
`Cc1ccc(N=C2SCCCN2C(=O)c2cccc(N3C(=O)CCC3=O)c2)cc1Cl` showed an inhibition of 32.4%.
In the case of `Cc1ccc(C)c(OCC(=O)N2CCN(C(=O)c3ccco3)CC2)c1`, the inhibition is reported as -10.6%.
With `O=[N+]([O-])c1cc(S(=O)(=O)Nc2cccc(Cl)c2)ccc1N=Nc1c(O)[nH]c2ccccc12` the inhibition was 101% (active).
Compound `CCN1C(=O)/C(=C\N2CCN(c3cccc(Cl)c3)CC2)SC1=S` has an inhibition of 8.1%.
In the case of `COc1ccc(CCN2CC(C(=O)OCC(=O)NCc3ccccc3Cl)CC2=O)cc1OC` (stereo not given), the inhibition is reported as -1.72%.
`O=C1OC(Oc2ccc(Br)cc2)(c2ccccc2)c2ccccc21` (stereo not given) gave an inhibition of 0.981%.
In the case of `COc1cc(CNC2CCCC2)c(Br)cc1OCc1ccccc1`, the inhibition is reported as 79.2% (active).
For `Cc1ccc(/C=N/NC(=O)C2=NNC(c3ccccc3)(c3ccccc3)C2)c(O)c1`, the inhibition was 106% (active).
`O=C(NOCc1ccccc1)c1cccc([N+](=O)[O-])c1` gave an inhibition of -13.8%.
With `O=C(NCCc1ccc(F)cc1)c1n[nH]c2ccccc12` the inhibition was 22.1%.
With `COc1cccc(C(=O)NNC(=O)c2cccc(F)c2)c1` the inhibition was -14.2%.
With `Cc1ccc(S(=O)(=O)c2cc3c(=O)n4cccc(C)c4nc3n(CCc3ccccc3)c2=N)cc1C` the inhibition was -25.8%.
With `CCOc1ccc(NC(=O)CN2CCN(CC(=O)Nc3ccc(OC)cc3)CC2)cc1` the inhibition was 77.8% (active).
With `COc1ccc(-c2nn(-c3ccccc3)cc2C(=O)Nc2nccs2)cc1OC` the inhibition was 74.4% (active).
Work on `O=[N+]([O-])c1ccc(N=NNc2ccc([N+](=O)[O-])cc2)cc1` yielded an inhibition of -5.77%.
For `Nc1ccc2c(c1)C(O)c1ccc(Cl)cc1-2` (stereo not given), the inhibition was -14.5%.
`CCCC(O)(c1ccccc1)C(c1ccccc1)c1ccccn1` (stereo not given) showed an inhibition of 11.7%.
In the case of `COc1ccc(-c2sc3ccc(OC)cc3c2C#Cc2ccccn2)cc1`, the inhibition is reported as 56.6%.
`CC(=O)Oc1ccc(OC(C)=O)c2c1C1C=CC2CC1` gave an inhibition of -21.7%.
Work on `CCOc1ccc(NC(=O)Nc2cc(C)ccc2OC)cc1` yielded an inhibition of 10.4%.
For `CN(CCc1ccccc1)C(=O)c1cccc(NC(=O)Cc2cccc(NC(=O)C3CCCN(C(=O)CCc4ccccc4)C3)c2)c1` (stereo not given), the inhibition was 78.5% (active).
Compound `CCCN(C(=O)COC(=O)CNS(=O)(=O)c1ccc(NC(C)=O)cc1)C1CCS(=O)(=O)C1` (stereo not given) has an inhibition of -1.04%.
Work on `COc1cc(C2c3cc4c(cc3C(O)C3COC(=O)C23)OCO4)cc(OC)c1OC` (stereo not given) yielded an inhibition of -0.16%.
In the case of `CCOc1ccc(OCCSc2nc3ccccc3n2CC(=O)O)cc1`, the inhibition is reported as 71.7% (active).
`CCN(CC)CCCC(C)n1c2nc(=O)[nH]c(=O)c-2nc2cc(Cl)ccc21` (stereo not given) gave an inhibition of 9.9%.
For `Cc1nn(-c2ccc(F)cc2)c(Cl)c1/C=C(/CCC(=O)O)c1nc2ccccc2s1`, the inhibition was -16%.
For `COC(=O)c1ccc(NCc2cc(O)ccc2O)cc1`, the inhibition was -3.37%.
`NC(CSC1(c2ccccc2)c2ccccc2-c2ccccc21)C(=O)O` (stereo not given) showed an inhibition of -5.45%.
`NC(=O)C1(Nc2ccc(-c3ccccc3)cc2)CCCC1` showed an inhibition of 1.01%.
`COc1ccc(C(CNC(=O)c2cc(S(=O)(=O)Nc3cccc(C)c3)ccc2C)N2CCCC2)cc1` (stereo not given) showed an inhibition of -20.9%.
`CCCCN(C(=O)CSCc1ccc(C)cc1)c1c(N)n(Cc2ccccc2)c(=O)[nH]c1=O` was tested, and the inhibition was 7.84%.
`O=S(=O)(Cc1ccc(Cl)cc1Cl)c1ccc(Cl)cc1` gave an inhibition of 15.8%.
`CCCN(CCC)S(=O)(=O)c1cc2c(cc1Br)CCN2C(=O)CC` showed an inhibition of 7.1%.
Compound `c1ccc(-c2c[nH]c(-c3ccccc3)c2)cc1` has an inhibition of 9.83%.
With `COc1cccc(/C=C2/SC(=S)N(CC(=O)NC3C=CS(=O)(=O)C3)C2=O)c1` (stereo not given) the inhibition was 6.75%.
With `CSCCC(NC(=O)COc1ccccc1)C(=O)N1CCN(c2cccc(C(F)(F)F)c2)CC1` (stereo not given) the inhibition was 13.3%.
